Compound activity from PubChem BioAssay.
Most compounds without a hit are left out; they make up all but 0.86% or so of the library.
CDC25B CDK2 inh = human CDC25B-CDK2/CyclinA binding inhibition; 0.72% of 94,000 active; AID 1259370; z-score (no concentration beside the values); HTRF CDC25B-CDK2/CyclinA binding, anti-His/anti-Flag; stronger effect = higher value; P30305+P24941; in the data active = z-score above about 3.2
TAR Tat displ = HIV-1 TAR-Tat binding disruption. 0.6% of 100,000 active. z-score (test concentration not listed). HIV-1 TAR RNA, Tat peptide displacement FRET; stronger effect = higher value. AID 1259389; active = z-score of 3 or more in at least 2 runs
The depositor's hits bear a star; · = not tested or not shown.

SMILES	CDC25B CDK2 inh	TAR Tat displ
Cc1cc2c3c([nH]c2cc1S(=O)(=O)Nc1ccccc1)CCCC3=O	·	-1.3
O=C(Nc1ccc2nc(SCC(=O)N3CCOCC3)sc2c1)c1cccs1	-0.69	2.4
O=C(O)c1c[nH]c2ccc(S(=O)(=O)N3CCC(O)CC3)cc2c1=O	·	0.26
O=C(O)c1cc(=O)c(O)c2c(O)c(O)ccc2c1	·	25*
CC(C)Nc1cc(N2CCN(C)CC2)c2noc3c2c1C(=O)c1ccccc1-3	1.5	9.7*
Oc1c(CN2CCOCC2)ccc2cccnc12	1.3	0.41
CC1CCC(NC(=O)C2(C)Cn3c(ccc3-c3ccco3)C(=O)N2Cc2cccs2)CC1 (stereo not given)	·	0.47
Cc1nn2c(=O)cc(CSc3nnc(-c4ccccc4C)o3)nc2s1	-0.66	0.42
COc1cc(NC(=O)C(NS(=O)(=O)c2ccc3c(c2)CC(C)N3C(C)=O)C(C)C)cc(OC)c1 (stereo not given)	·	0.84
CCc1ccc(C2Nc3ccc(C(=O)O)cc3C3C=CCC32)cc1 (stereo not given)	0.26	·
Clc1ccccc1-n1ncc2c1ncn1nc(-c3ccccc3)nc21	-2.4	6.9*
CCN(CC)c1ccc(Nc2nc(-c3sc(N)nc3C)cs2)cc1	0.23	5.7*
COc1ccc(S(=O)(=O)N2CCN(c3cc(N4CCCCC4)nc(C)n3)CC2)cc1C	-2.1	0.48
Cc1cc(=O)c2c(O)c3c(O)cc(O)c4c5c(O)cc(O)c6c(O)c7c(=O)cc(C)c8c1c2c(c34)c(c65)c78	·	7.8*
CN1C(=O)CSc2ccc(NC(=O)NCc3cccnc3)cc21	4.8*	0.5
Cc1ccc(S(=O)(=O)Nc2ccccc2SCc2cc(=O)n3nc(C4CC4)sc3n2)cc1	·	2.1
COCCc1nn2c(=O)cc(COC(=O)COc3ccc(C)cc3)nc2s1	·	-0.48
CCC(=O)OCc1cc(=O)n2nc(-c3cccs3)sc2n1	·	19*
CCc1ccc2nc(Nc3ncc4c(n3)CC(c3ccco3)CC4=O)nc(C)c2c1 (stereo not given)	14	32*
CCOC(=O)C1CCN(c2nnc(-n3c(C)ccc3C)s2)CC1	4	-0.52
O=C(C1CCCN(c2nnc(-n3cccc3)s2)C1)N1CCC(N2CCCCC2)CC1 (stereo not given)	·	1.2
Cc1cc2c(cc3n2CC(C)(C(=O)NC2CCCCC2)N(C(C)C)C3=O)o1 (stereo not given)	·	7.2*
O=C(CCn1c(=O)[nH]c2ccsc2c1=O)N1CCN(c2ccc(Cl)cc2)CC1	-3.1	·
COc1ccc(C2CC(=O)N3CN(c4ccc(N(C)C)cc4)CSC3=C2C#N)cc1 (stereo not given)	5.5*	-0.01
COc1cc(OC)c(NS(=O)(=O)c2ccc3c(c2)NC(=O)CC(=O)N3)cc1Cl	·	0.93
SMILES	CDC25B CDK2 inh	TAR Tat displ
Cc1nc(Nc2ncc3c(n2)CC(c2ccco2)CC3=O)nc2ccccc12 (stereo not given)	1.1	3.4
CC(C)OC(=O)C(C(=O)C(F)(F)F)c1cc(NS(=O)(=O)c2ccc(Br)cc2)c2ccccc2c1O (stereo not given)	19*	·
O=C(CCc1nc2sc3c(c2c(=O)[nH]1)CCCCC3)N1CCN(c2cccc(Cl)c2)CC1	·	28*
COc1ccc(C2CC(=O)N3CN(c4ccc(Br)cc4)CSC3=C2C#N)c(OC)c1 (stereo not given)	6.4*	-1.8
N#CC1=C2SCN(Cc3ccco3)CN2C(=O)CC1c1ccc(Br)cc1 (stereo not given)	-1.8	2.1
NC1(C(=O)O)CCCCC1	-1.7	·
CCCCN1C(=O)CCC1(C)C(=O)NCCC(C)C (stereo not given)	-1	-1.5
COCCCN1CCn2c(nc3cc(NC(=O)NC4CCCCC4)ccc32)C1	0.2	-8.9
COc1cc(C2c3c(-c4ccccc4O)n[nH]c3C(=O)N2CC2CCCO2)ccc1OCC(C)C (stereo not given)	0.06	0.82
COc1ccc2ccccc2c1C1CC(=O)N2CN(Cc3ccccc3)CSC2=C1C#N (stereo not given)	5.4*	1.6
COC(=O)c1ccc(N2CSC3=C(C#N)C(c4ccc(C)cc4)CC(=O)N3C2)cc1 (stereo not given)	16*	1.3
CC1CCN(C(=O)CCC(=O)N2CCc3cc(S(=O)(=O)N4CCc5ccccc5C4)ccc32)CC1	·	0.31
Cc1c(C(=O)NC(C)C)oc2ccc(S(=O)(=O)N3CC(C)CC(C)C3)cc12 (stereo not given)	0.56	·
CCN1CCn2c(nc3ccccc32)C1	-1.7	-0.39
CC(C)(C)C1(O)C(=O)Nc2ccccc21 (stereo not given)	0.98	0.95
O=C(c1ccccc1)c1cn(Cc2ccc(Cl)cc2)c2cc3c(cc2c1=O)OCCO3	-2.6	-0.58
Cc1ccccc1-c1nnc(Cc2ccc(F)cc2Cl)o1	-0.9	1.6
Cc1ccc(S(=O)(=O)c2cnc3ccc(C)cc3c2N2CCCC2)cc1	-2.2	-0.16
CCCC12CN3CC(CCC)(CN(C1)C3c1ccc3c(c1)OCO3)C2=O (stereo not given)	0.28	·
Cc1cc(Nc2ccccc2)nc(N2CCN(C(=O)Nc3ccc(F)cc3)CC2)n1	·	-0.05
CCOCCCN1C(=O)c2c(NC(C)=O)c3cc(F)ccc3n2CC1(C)C(=O)NC1CCCCC1 (stereo not given)	·	2.3
NC(=O)C1CCN(c2csc3ccc(Br)cc3c2=O)CC1	·	-0.3
CCOc1ccc(N2CSC3=C(C#N)C(c4ccc(C)o4)CC(=O)N3C2)cc1 (stereo not given)	3.4*	0.86
Nc1ccc2nc(SCC(=O)c3ccc(-c4ccccc4)cc3)sc2c1	17*	·
O=C(O)c1cccc2cccc(C(=O)O)c12	-1.3	·
SMILES	CDC25B CDK2 inh	TAR Tat displ
O=C(O)CSCC(=O)Nc1cc(C(F)(F)F)cc(C(F)(F)F)c1	8.4*	·
O=C(Nc1cccc2nsnc12)c1cccc(-n2cnnc2)n1	·	14*
O=C(c1ccncc1)N1CCNc2ccccc2C1	-0.26	0.58
O=C(CC1Sc2ccccc2NC1=O)NNS(=O)(=O)c1ccc(Cl)cc1 (stereo not given)	-1.4	·
COc1cc(OC)cc(C(=O)Nc2nc3c(s2)CCc2ccc(OC)cc2-3)c1	-0.88	1.1
O=C(CN1C(=O)c2cccnc2Sc2ccccc21)NCCCN1CCOCC1	·	1.2
Cc1cccc(N2CSC3=C(C#N)C(c4ccc(C)o4)CC(=O)N3C2)c1 (stereo not given)	-0.48	-1
Cc1c(C(=O)O)c(O)cc2c1C(=O)c1c(O)c([C@H]3O[C@H](CO)[C@@H](O)[C@H](O)[C@H]3O)c(O)c(O)c1C2=O	·	8.5*
CC(C)OC(=O)C(C(=O)C(F)(F)F)c1cc(NS(=O)(=O)c2ccccc2)c2ccccc2c1O (stereo not given)	-0.59	·
CCCCn1c(=O)c2c(nc3n2CCN3c2ccc(C)cc2)n(C)c1=O	·	1
COCCN1CCn2c(nc3cc(Nc4nnc(C)c5ccccc45)ccc32)C1	14*	1.6
Cc1c(NC(=O)NCCCN2CCOCC2)sc2nc3n(c(=O)c12)CCC(C)CC3 (stereo not given)	10*	0.6
COc1ccc(S(=O)(=O)OCC(F)([N+](=O)[O-])[N+](=O)[O-])cc1Br	4.2*	·
O=c1c(O[C@@H]2OC([C@H](O)CO)[C@H](O)[C@H]2O)c(-c2ccc(O)c(O)c2)oc2cc(O)cc(O)c12 (stereo not given in full)	·	27*
Cc1ccc(Nc2nc(-c3ccc(O)cc3)cs2)nc1	-1.6	1.9
CCCc1nnc2sc(NC(=O)C(CC)Oc3ccccc3)nn12 (stereo not given)	-2	0.69
